# An excerpt weighted towards active compounds, which were near 20% of everything screened.
# CHX counter – affects cycloheximide protein synthesis inhibition readout, counter-screen. cell reporter, cycloheximide protein synthesis inhibition counterscreen. max response, %. AID 2314. actives 12% (n = 300,000); in the data active = max response mostly above about 13%, no sharp cut-off; inactive = mostly below about 14%; also: read at 38.3 µM for the half of the compounds with a filed dose; 0% is about no effect
# Pf growth 96h – inhibits malaria parasite growth, 96 h; actives 6.9% (n = 320,000); P. falciparum luciferase reporter growth, 96 h; Potency, µM (highest dose often 28.7 µM), without a hit: at the top dose activity change, negative = inhibition, actives largely listed as inhibitors; also: potency is read from the fitted curve at half-maximal effect; % is scaled to controls: 0 for no effect and ±100 for the full control effect
#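 Infected RBCs, 2% Hct / 0.05% parasitemia final; luciferase-reporter P. falciparum; cpd 96 h, 37 C, 5% CO2; luciferase detection reagent; luminescence.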
# Pf growth 48h – P. falciparum growth inhibition at 48 hours (one generation). P. falciparum luciferase growth in erythrocytes, 48 h. Potency, µM (top dose mostly 28.7 µM), for inactives: at the highest dose activity change, negative = inhibition, usual class: inhibitors. actives 5.9% (n = 310,000). AID 504832; also: potency is read from the fitted curve at half-maximal effect; % is scaled to controls: 0 for no effect and ±100 for the full control effect
#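 Luciferase-expressing parasites in RBCs, 2% Hct / 0.1% parasitemia final; RPMI 1640 + 0.5% Albumax; 37 C, 5% CO2, one generation; luminescence read-out, lower signal = inhibition.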
# Shiga inhibitor – Shiga toxin inhibition. inhibition, % at 38.7 µM. actives 9.2% (n = 290,000). Vero cells, Shiga toxin protein synthesis inhibition reporter; in the data active = inhibition mostly above about 28%, no sharp cut-off; inactive = mostly below about 43%; also: 0% is about no effect
# HCMV inh – human cytomegalovirus inhibition | actives 4.5% (n = 410,000) | activity change, negative = inhibition, % at 57.5 µM | HFF cells, HCMV-luciferase reporter, 72 h; hits give low values; in the data active = activity change below about -60%; inconclusive = no clear call, values can overlap the other calls; inactive = above about -39%; also: % is scaled to controls: 0 for no effect and ±100 for the full control effect
#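 HFF cells seeded 16 h at 37C, treated with compounds, infected with luciferase-reporter HCMV at MOI 1 PFU/cell; luciferase read at 72 h post infection, normalized to buffer-only and Salinomycin controls.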
# The depositor's hits bear a star; ? = inconclusive; · = no result given; + = active, no number; [ ] = another dose, or the depositor's remark. Unless noted, calls follow the shape of the dose curve; as a rule, active = well fitted inhibition curve with a large enough effect; inconclusive = small, poorly fitted or top-dose-only effect, or another doubt; inactive = no such curve, though single readings can be large or run the other way.
SMILES,CHX counter,Pf growth 96h,Pf growth 48h,Shiga inhibitor,HCMV inh
COc1ccc(C(=O)OC(C)CN2CCN(C)CC2)cc1 (configuration not stated),11.8*,?,20.3%,36.3,35.7
C=C(C)COc1ccc2c(C)c(CC(=O)OC)c(=O)oc2c1C,47.1*,29.5%,?,+,·
C[C@H]1CCC(=O)N(CCSc2ccc(Br)cc2)CC1,·,56.2%,43.8%,·,-9.4
O=C(CNC(=O)c1ccccc1F)OC(C(=O)Nc1cc(C(F)(F)F)ccc1Cl)c1ccccc1 (configuration not stated),0.8,?,·,-9.2,?
Cn1c(C(=O)N2CCCC(C(=O)NCCCc3ccccc3)C2)cc2sccc21 (configuration not stated),10.2,?,?,35.8,-8.2
CC(C)(C)c1ccc(C(=O)NC(=S)N2CCCCCC2)cc1,19.8*,?,?,34.5,1.3
CN(C)c1ccc(C(=O)N/N=C/c2ccccn2)cc1,58.3*,9.28µM*,-28.7%,74.6*,85.3
Cc1c(Cl)cccc1-n1c(SCC(=O)N(C)Cc2ccccc2)nnc1-c1ccncc1,-1.5,·,?,-28.1,-4.4
CC(NC(=O)C(=O)N1CCCCC1)C(c1cccs1)N1CCN(C)CC1 (configuration not stated),-0.7,?,22.7%,-11.2,5.3
CCOc1ccc(CNC(=O)c2nn(-c3ccc(OC)cc3)c(=O)c3c2c2ccccc2n3C)cc1,·,·,·,·,23.7
Cc1ccnc(SCC(=O)NC2CCCCCC2)n1,11.6,11.0%,19.5%,11.7,-32.3
Cc1ccc2cc(CN(CC3CCCO3)C(=S)Nc3ccccc3)c(=O)[nH]c2c1C (configuration not stated),-1.6,-4.8%,10.4µM*,-3.5,-61.8*
COC(=O)c1ccc(CN2C(=O)NC(Cc3c[nH]c4ccccc34)C2=O)cc1 (configuration not stated),37.0*,9.4%,-0.9%,118.1*,-13.9
COc1ccc(-c2[nH]ncc2CN(CC2CCC(=O)N2)C(C)C)cc1F (configuration not stated),-2.8,8.28µM*,4.3%,-4.6,?
CCN(CC)c1ccc(NC(=O)c2cccc(OC)c2)c(C)c1,16.5*,148.1%,3.6%,24.8,0.1
O=C1CSC(=Nc2ccc(F)cc2)N1,-3.6,?,?,-3.3,-8.4
Cc1cc(C)n2nc(/C(C#N)=C/c3ccccn3)c(C#N)c2n1,25.3*,?,418.9%,27.5,6.5
Cc1ccc(-c2nc(N)nc(N)n2)c(C)c1,·,59.5%,10.3%,·,-95.5*
O=C(Nc1nc(-c2ccccc2)cs1)C1CCCO1 (configuration not stated),38.1*,?,99.7%,110.9*,50.1
Cc1cc(NC(=O)COc2cccc(Oc3ccccc3)c2)no1,-2.8,-1.0%,?,-4.8,-25.1
CCOc1ccccc1NC(=S)Nc1ccccc1F,5.0,13.1µM*,0.9%,9.7,-3.9
COc1ccc2c(c1)CCc1c(C(=O)Nc3ccc(OC)c(OC)c3)noc1-2,-1.2,5.4%,18.3%,-17.4,-34.2
O=C(CSc1nnc(-c2ccccc2F)o1)N1CCCC1,26.3*,-7.2%,39.7%,85.7*,5.4
CN(C)c1cccc(C(=O)Nc2cc(C(F)(F)F)ccc2-n2cnc3ccccc32)c1,-1.8,?,11.7µM*,-7.1,-28.1
O=c1c2cc(N3CCOCC3)ccc2[nH]c(=S)n1Cc1ccccn1,17.0*,58.2%,20.7%,+,21.7
SMILES,CHX counter,Pf growth 96h,Pf growth 48h,Shiga inhibitor,HCMV inh
COc1ccc(CCNC(=O)c2nc(SCc3ccc(C)cc3)ncc2Cl)cc1OC,·,·,·,·,-37.0
CC(=O)N1c2c(cc(Br)cc2S(=O)(=O)N2CCN(c3cc(C)ccc3C)CC2)CC1C (configuration not stated),·,·,·,·,-32.7
COc1ccc(Cn2cnc3cnc(Nc4ccc(NC(C)=O)cc4)cc32)cc1OC,·,·,·,·,-72.4*
NC(=O)c1sc2nc(-c3cccnc3)ccc2c1N,21.8*,-18.2%,35.9%,32.5*,36.3
COC(=O)c1c(C)n(Cc2ccc3c(c2)OCO3)c2ccc(O)cc12,16.3*,24.4%,?,10.7,-29.7
COc1cccc2cc(-c3nnc(SCC(=O)NCc4ccccc4)n3C)oc12,1.2,4.3%,?,22.8,11.1
Cc1ccc(C2=NS(=O)(=O)N(C)C(C(=O)N3CCOCC3)=C2)cc1,-1.9,?,0.0%,14.7,18.0
CN1C/C(=C/c2ccncc2)C(=O)/C(=C/c2ccncc2)C1,32.3*,?,2.62µM*,36.0,-7.2
COc1cccc(C(=O)Nc2ccccc2NC(=O)c2cccc(OC)c2)c1,-1.5,14.7µM*,29.0%,·,-10.3
O=c1c2cc(Br)ccc2[nH]c(=S)n1Cc1ccccn1,23.9*,?,55.1%,10.7,12.2
COc1ccc(C2=Nn3c(nnc3C(F)(F)F)SC2)cc1,-1.1,-4.1%,-12.1%,-8.5,-3.9
CC(C)CNC(=O)c1c(N)n(/N=C/c2ccccn2)c2nc3ccccc3nc12,-2.1,19.4%,?,-13.3,-0.9
O=C(CCNS(=O)(=O)c1ccccc1)NCCCSc1ccccc1,-2.5,-26.4%,-18.6%,-3.5,-3.6
NS(=O)(=O)c1ccc(CCNC(=O)COC(=O)c2nc(Cl)ccc2Cl)cc1,·,-13.7%,-13.3%,·,?
COc1ccc(Cn2c(C(=O)O)c(CNCCc3ccco3)c3ccc(C)cc32)cc1,·,·,·,·,-18.9
Cc1c2c(n3c(nc4ccccc43)c1C#N)N(CCN1CCOCC1)CC2,6.0,?,?,-24.4,-30.8
COC(=O)C1=C(C)N=C2SC(C)C(=O)N2C1c1ccc(C(=O)OC)cc1 (configuration not stated),6.8,52.5%,?,-9.0,-87.6*
CC(C)(C)n1nnnc1C(c1cccnc1)N1CCN(c2ccccc2)CC1 (configuration not stated),-1.1,-16.9%,?,-8.6,9.7

# Screening results deposited in PubChem by National Center for Advancing Translational Sciences (NCATS).
